Assay results: PubChem BioAssay (Tox21)
Inconclusive results are not listed. Calls of active or inactive are those of the source. Calls come from the whole dose curve; as a rule, active = well fitted activation curve with a large enough effect in the signal ratio in the repeat runs (not every such curve was filed as active); inconclusive = weak or mixed curves, or effect the other way; inactive = no such curve, though single readings can be large or run the other way; the % refers to the signal ratio.

Target: Peroxisome proliferator-activated receptor gamma (Homo sapiens) (UniProt P37231)
Sequence (P37231 whole entry, looked up): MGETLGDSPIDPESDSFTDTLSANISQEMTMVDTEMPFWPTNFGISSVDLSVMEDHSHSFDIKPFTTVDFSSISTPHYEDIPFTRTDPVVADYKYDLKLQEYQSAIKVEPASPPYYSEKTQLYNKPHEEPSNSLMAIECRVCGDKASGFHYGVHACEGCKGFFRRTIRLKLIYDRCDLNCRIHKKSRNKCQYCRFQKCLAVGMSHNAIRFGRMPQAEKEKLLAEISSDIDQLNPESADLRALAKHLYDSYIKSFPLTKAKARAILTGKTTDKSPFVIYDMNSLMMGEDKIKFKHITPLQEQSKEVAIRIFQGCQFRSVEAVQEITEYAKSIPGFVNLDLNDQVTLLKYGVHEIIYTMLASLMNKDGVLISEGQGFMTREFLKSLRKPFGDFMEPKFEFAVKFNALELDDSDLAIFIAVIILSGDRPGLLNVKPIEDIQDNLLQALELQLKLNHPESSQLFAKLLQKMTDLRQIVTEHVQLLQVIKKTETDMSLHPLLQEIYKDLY
Assay: qHTS assay to identify small molecule agonists of the peroxisome proliferator-activated receptor gamma (PPARg) signaling pathway (AID 743094)
Settings: HEK293H PPARg-UAS-bla, beta-lactamase FRET ratio, 17 h; series mostly up to 57 µM
Excerpt: U.S. Tox21 Program National Center for Advancing Translational Sciences [NCATS] NIH Chemical Genomics Center [NCGC] U.S. Environmental Protection Agency [EPA] National Institutes of Environmental Health Sciences [NIEHS] National Toxicology Program [NTP] U.S. Food and Drug Administration [FDA] Tox21 Assay Overview: The peroxisome proliferator-activated receptors (PPARs) are lipid-activated transcription factors of the nuclear receptor superfamily with three distinct subtypes namely PPAR alpha, PPAR delta (also called PPAR beta) and PPAR gamma (PPARg). All these subtypes heterodimerize with Retinoid X receptor (RXR) and these heterodimers regulate transcription of various genes. PPAR-gamma receptor (glitazone receptor) is involved in the regulation of glucose and lipid metabolism. To identify the compounds that activate PPAR-gamma signaling, GeneBLAzer PPAR gamma UAS-bla HEK293H cell line (Invitrogen, Carlsbad, CA, USA) containing a beta-lactamase reporter gene under control of the control of an upstream activator sequence (UAS) stably integrated into HEK293H cells was used to screen Tox21 compound library.
Tox21 Assay Protocol Summary: PPARg-bla cells were dispensed at 3000 cells/6uL/well in 1536-well black wall/clear bottom plates using a Multidrop Combi (Thermo Fisher Scientific, Waltham, MA) dispenser. After the assay plates were incubated at 37C and 5% CO2 for 5 h, 23 nL of compounds dissolved in DMSO, positive controls or DMSO only was transferred to the assay plate by a Pintool station (Kalypsys, San Diego, CA). The assay plates were incubated at 37C for 17 h. After 1 uL of LiveBLAzerTM B/G FRET substrate was added using a Bioraptr Flying Reagent Dispenser (FRD) workstation (Beckman Coulter, Indianapolis, IN, USA), the plates were incubated at room temperature for 1 h, and fluorescence intensity was measured by an Envision plate reader (PerkinElmer, Shelton, CT).

Row | Structure (SMILES) | outcome
1 | Cc1cnc(C(=O)NCCc2ccc(S(=O)(=O)NC(=O)NC3CCCCC3)cc2)cn1 | inactive
2 | CCCCC(CC)CO (stereo not given) | inactive
3 | O=C(O)c1cc(=O)c2c(OCC(O)COc3cccc4oc(C(=O)O)cc(=O)c34)cccc2o1 | inactive
4 | Nc1cc([N+](=O)[O-])ccc1O | inactive
5 | CCN(CC)CCCC(C)Nc1ccnc2cc(Cl)ccc12 (stereo not given) | inactive
6 | ON=C1CCCCC1 | inactive
7 | OCCOCCOCCO | inactive
8 | COc1ccc(NC(C)=O)cc1N | inactive
9 | CCCCCCCCCCCCc1ccccc1 | inactive
10 | O=C(O)[C@H](O)[C@@H](O)[C@H](O)[C@H](O)CO | inactive
11 | CC(=O)c1ccccc1 | inactive
12 | c1ccc(OCCOc2ccccc2)cc1 | inactive
13 | O=C(O)c1ccccc1C(c1ccc(O)cc1)c1ccc(O)cc1 | inactive
14 | CC[C@H](C)C(=O)O[C@H]1C[C@@H](C)C=C2C=C[C@H](C)[C@H](CC[C@@H]3C[C@@H](O)CC(=O)O3)[C@H]21 | inactive
15 | CC(=O)OCC(=O)[C@@]12N=C(C)O[C@@H]1C[C@H]1[C@@H]3CCC4=CC(=O)C=C[C@]4(C)[C@H]3[C@@H](O)C[C@@]12C | inactive
16 | Fc1ccc(Br)cc1 | inactive
17 | C=C(C)C(=O)O[C@H]1C[C@@H]2CC[C@@]1(C)C2(C)C | inactive
18 | CC(C)(C)[C@@H](O)[C@@H](Cc1ccc(Cl)cc1)n1cncn1 | inactive
19 | C/C=C1/CC2C=CC1C2 (stereo not given) | inactive
20 | O=C(O)c1ccc(C(=O)O)cc1 | inactive

Row | Structure (SMILES) | outcome
21 | CC(=O)Nc1cccc(O)c1 | inactive
22 | CCCCCCCCCCCCOCCO | inactive
23 | CC(C)c1ccc(S(=O)(=O)O)cc1 | inactive
24 | CCOC(=O)NNc1nncc2ccccc12 | inactive
25 | Cc1ccc(N(C)C)cc1 | inactive
26 | N[C@@H](Cc1cc(I)c(Oc2cc(I)c(O)c(I)c2)c(I)c1)C(=O)O | inactive
27 | CCCCCC1=CCCC1=O | inactive
28 | O=C(O)c1ccc2c(c1)C(=O)OC2=O | inactive
29 | CC(=O)CC(=O)Nc1ccccc1 | inactive
30 | FC(F)(F)c1ccc(Cl)c(Cl)c1 | inactive
31 | CCCCC(CC)COC(=O)CCCCC(=O)OCC(CC)CCCC (stereo not given) | inactive
32 | c1c[nH]cn1 | inactive
33 | O=C(O)c1cc(C(=O)O)cc(S(=O)(=O)O)c1 | inactive
34 | O=[N+]([O-])c1ccc(/C=C/c2ccc([N+](=O)[O-])cc2S(=O)(=O)O)c(S(=O)(=O)O)c1 | inactive
35 | CC(C)(N)CO | inactive
36 | Cc1occc(=O)c1O | inactive
37 | O=C(CC(C(=O)OC1CCCCC1)S(=O)(=O)O)OC1CCCCC1 (stereo not given) | inactive
38 | CCCCCOC(C)=O | inactive
39 | CCCCCCOCCO | inactive
40 | Nc1ccccc1[N+](=O)[O-] | inactive
